“And” between values parts separate entries of the source, which are not always exact repeats. Equal values may be shown once. Inconclusive results are not listed. More than one record can exist for a structure, and the calls need not agree. The source made the active and inactive calls. How the source made its calls, unless noted: active means hit-call score of the fitted dose curve at least 0.9, where 1 is the maximum; inconclusive means response in the unintended direction; inactive means score below 0.9.
Tests used:
[1] = test system: SERPINA7 (gene 6906); test: CCTE_GLTED_hTBG: CCTE's human Thyroxine-binding Globulin (TBG) Inhibition Assay, Great Lakes Toxicology and Ecology Division (GLTED) Lab (AID 2284343);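 further: active chemicals lower fluorescence versus DMSO baseline by displacing probe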
In short: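 Human thyroxine-binding globulin was exposed to each chemical for 2 hours, during which the ANSA probe could be displaced. Fluorescence was then measured at 380/475 nm, and loss of signal was analysed relative to DMSO.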

[2] = test system: SRY-box transcription factor 17 (SOX17) Protein Expression, Deisenroth Lab, SOX17 (gene 64321); test: CCTE_Deisenroth_DEVTOX-GLR_legacy_Sox17: (Legacy) CCTE's DevTox GLR-Endo Assay Evaluation of SRY-box transcription factor 17 (SOX17) Protein Expression, Deisenroth Lab (AID 2284341; active means hit-call score of the fitted dose curve at least 0.9, where 1 is the maximum; inactive means score below 0.9); settings: actives raise or lower the signal
In short: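 Using the RUES2-GLR line, compounds are tested as 10-point series during 48-h defined-media differentiation. Sox17 reporter fluorescence per cell determines positivity; endpoint is percentage positive, analysed bidirectionally versus DMSO baseline.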

[3] = test system: SRY-box transcription factor 2 (SOX2) Protein Expression, Deisenroth Lab, SOX2 (gene 6657); test: CCTE_Deisenroth_DEVTOX-GLR_legacy_Sox2: (Legacy) CCTE's DevTox GLR-Endo Assay Evaluation of SRY-box transcription factor 2 (SOX2) Protein Expression, Deisenroth Lab (AID 2284346; active means hit-call score of the fitted dose curve at least 0.9, where 1 is the maximum; inactive means score below 0.9)
In short: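 Percent Sox2-positive cells was scored by high-content imaging of 5 fields per well. Positivity cutoff was 5x BMAD over the directed endoderm control, and the DMSO median was subtracted. Cells were RUES2-GLR, dosed twice at 24-h intervals over 48 h of differentiation (1 nM-200 uM).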

[4] = VALA_TUBIPS_Agonist_CellCount: Viability Assessment in the VALA Sciences human iPS-derived Endothelial Tubule Formation (TUBIPS) Agonism Assay (AID 2284338)
[5] = CCTE_Mundy_HCI_iCellGluta_NOG_NeuriteCount: CCTE's Neurite Outgrowth Assay in iCellGluta cells for Neurite Count, Mundy Lab (AID 2284342);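 further: chemical exposure about 48 hours starting 2 hours after plating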
[6] = Tanguay_ZF_120hpf_MO24: Oregon State University Tanguay Lab 24 Hour Post-fertilization zebrafish Assay for Mortality (AID 2284389; active means hit-call score of the fitted dose curve at least 0.9, where 1 is the maximum; inactive means score below 0.9)
In short: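 Embryo death at 24 hpf was recorded as present or absent in Tropical 5D zebrafish, dechorionated at 4 hpf and dosed statically from 6 hpf (28C, 0.64% DMSO); 5 uM trimethyltin chloride served as positive control.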

[7] = CCTE_Mundy_HCI_iCellGluta_NOG_NeuronCount: CCTE's Neurite Outgrowth Assay in iCellGluta cells for Neuron Count, Mundy Lab (AID 2284340);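 further: cells fixed about 48 h after compound addition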
In short: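 Neuron count read by automated high-content imaging of Hoechst 33342 and betaIII-tubulin/Alexa Fluor-488 labelling in human iPSC glutamatergic neurons. Activity fitted relative to DMSO.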

[8] = CCTE_Deisenroth_H295R-HTRF_384WELL_ESTRADIOL: CCTE's H295R-HTRF Assay Evaluation of Estradiol Concentration, Deisenroth Lab (AID 2284361; active means hit-call score of the fitted dose curve at least 0.9, where 1 is the maximum; inactive means score below 0.9); settings: actives raise or lower the signal
Experimental: CCTE_Deisenroth_H295R-HTRF_384WELL assay is a cell-based, multiplex-readout assay that uses H295R, a human adrenocortical carcinoma cell line, with measurements taken at 48 hours after chemical dosing in a 384-well microplateCCTE_Deisenroth_H295R-HTRF_384WELL_ESTRADIOL is one of 3 assay components calculated in the CCTE_Deisenroth_H295R-HTRF_384WELL assay (2 hormones and 1 viability components). It is designed to make measurements of hormone induction, a form of inducible reporter, as detected with Homogenous Time Resolved Fluorescence immunoassay technology.This assay endpoint, CCTE_Deisenroth_H295R-HTRF_384WELL_ESTRADIOL, was analyzed with bidirectional fitting relative to DMSO as the negative control and baseline of activity. Using a type of inducible reporter, gain or loss-of-signal activity using Homogenous Time Resolved Fluorescence technology was used to understand synthesis of estradiol in the H295R cell line at 48hr of chemical exposure. […]
Standard operating procedures for the cell culture medium, maintenance, expansion, and cryopreservation of the NCI-H295R adrenocortical carcinoma adherent cell line were adopted directly from guideline specifications7,13. […] Fluorescent endpoint measurements are conducted with a microplate reader equipped with an HTRF-compatible filter set (ex: 320 (10) […]; em: 620 (10) and 665 (10) nM). […]

[9] = CCTE_Deisenroth_H295R-HTRF_384WELL_TESTOSTERONE: CCTE's H295R-HTRF Assay Evaluation of Testosterone Concentration, Deisenroth Lab (AID 2284373; active means hit-call score of the fitted dose curve at least 0.9, where 1 is the maximum; inactive means score below 0.9); settings: actives raise or lower the signal
In short: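 H295R cells were acclimated 24 h, then exposed 48 h to nine concentrations (0.001–100 uM final) in technical triplicate, n=5. Testosterone in conditioned medium was measured by HTRF (em 620/665 nm). Fitting was bidirectional versus DMSO; CellTiter-Glo viability ran on the same plates.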

[10] = CCTE_Deisenroth_H295R-HTRF_384WELL_CTOX: Cytotoxicity Assessment in CCTE's H295R-HTRF Assay, Deisenroth Lab (AID 2284380)
In short: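 Luminescent ATP viability readout (CellTiter-Glo 2.0), multiplexed on plates used for hormone sampling, after 48 h chemical exposure. Human H295R cells; final concentrations 0.001–100 uM in nine steps, technical triplicates, five experiments; DMSO baseline.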

Structure (SMILES): ClC1=C(Cl)C(Cl)(Cl)C(Cl)=C1Cl
- AC50 [1]: 23.9 µM (active)

Structure (SMILES): COc1ccc([N+](=O)[O-])cc1N
- AC50 [1]: 50 µM (active)

Structure (SMILES): CC1=C(/C=C/C(C)=C/C=C/C(C)=C/C(=O)O)C(C)(C)CCC1
- AC50 [2]: 0.109 µM (active)
- AC50 [3]: 82.8 µM (active)

Structure (SMILES): O=[N+]([O-])c1ccc(O)cc1
- AC50 [1]: 33.3 µM (active) and 47.2 µM (active)

Structure (SMILES): CCCCCCCCCCCCc1ccccc1S(=O)(=O)O
- AC50 [4]: 1.5 µM (active)
- AC50 [1]: 4.89 µM (active)

Structure (SMILES): C[C@@H]1C[C@H]2[C@@H]3CCC4=CC(=O)C=C[C@]4(C)[C@@]3(F)[C@@H](O)C[C@]2(C)[C@@]1(O)C(=O)COP(=O)(O)O
- outcome [2]: inactive
- outcome [3]: inactive

Structure (SMILES): OCCC(F)(F)C(F)(F)C(F)(F)C(F)(F)C(F)(F)C(F)(F)C(F)(F)C(F)(F)F
- outcome [5]: inactive
- outcome [6]: inactive

Structure (SMILES): CC(O)CO (stereo unspecified)
- outcome [2]: inactive
- outcome [3]: inactive

Structure (SMILES): CC#C[C@]1(O)CC[C@H]2[C@@H]3CCC4=CC(=O)CCC4=C3[C@@H](c3ccc(N(C)C)cc3)C[C@@]21C
- AC50 [7]: 27.3 µM (active)
- outcome [7]: inactive
- AC50 [5]: 58.9 µM (active)
- outcome [5]: inactive
- outcome [8]: inactive
- outcome [9]: inactive
- outcome [10]: inactive

Structure (SMILES): NC(=O)N1C(=O)C(C(=O)c2cc(Cl)cs2)c2cc(F)c(Cl)cc21 (stereo unspecified)
- AC50 [1]: 7.27 µM (active)

Structure (SMILES): CC(C)(C)CC(C)(C)c1ccc(O)c(-n2nc3ccccc3n2)c1
- AC50 [1]: 16.3 µM (active)

Structure (SMILES): O=C(O)c1ccccc1C(c1ccc(O)cc1)c1ccc(O)cc1
- AC50 [1]: 49.9 µM (active)

Structure (SMILES): CC[C@H](c1ccc(O)cc1)[C@@H](CC)c1ccc(O)cc1
- AC50 [1]: 8.97 µM (active)

Structure (SMILES): O=C(O)Cc1cc(I)c(Oc2cc(I)c(O)c(I)c2)c(I)c1
- outcome [4]: inactive
- AC50 [1]: 0.0197 µM (active)
